The nature of assay [1]: E. coli DRC41 culture turbidity changes, primary screen, E. coli filamentation inducer project, strain DRC41, OD650, 48 h (AID 1152).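 Also: E. coli MC1000 strain DRC41 lacking acrAB efflux pump and sulA.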 The following applies: E. coli DRC41 (acrAB sulA), higher = more signal, called active from +8 up or from −8 down.
A short description of assay [2]: small-molecule binders of probe aLefty1, primary screen, biochemical, small-molecule microarray, 635/667 nm fluorescence (AID 1153).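 Also: score merges spot fluorescence with signal-to-noise ratio from the scanned slide images.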 The following applies: higher = more signal.
The nature of assay [3]: PSAC antagonists in infected red cells, primary screen, cell-based, P. falciparum Indochina, OD700, 1 h (AID 1154). The following applies: P. falciparum Indochina infected RBC osmotic lysis, higher = more signal, called active from +8 up or from −8 down.
Assay [4] in a line: PSAC antagonists in infected red cells, primary screen, cell-based, P. falciparum Indochina, OD700, 2 h (AID 1155).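 Also: lysis reports solute entry through the parasite surface anion channel PSAC; channel blockers reduce lysis of infected cells.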 To be noted: P. falciparum Indochina infected erythrocytes, osmotic lysis OD700; higher = more signal, called active from +8 up or from −8 down.
Assay [5] can be described thus: osmotic lysis modulators in infected erythrocytes, primary screen, PSAC antagonist project, cell-based, P. falciparum Indochina, OD700, 3 h (AID 1156). To be noted: higher = more signal, called active from +8 up or from −8 down.
Assay [6] is described as follows: PSAC antagonists in infected red cells, primary screen, cell-based, P. falciparum Indochina, OD700, 18 h (AID 1157). The following applies: P. falciparum Indochina infected erythrocytes, osmotic lysis OD700, 18 h; higher = more signal, called active from +8 up or from −8 down.
The nature of assay [7]: modulators of S6 phosphorylation in cells, primary screen, cell-based, A549, cytoblot, luminescence, serum-stimulated (AID 1158).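 Also: serum-stimulated A549 lung adenocarcinoma cells; signal is phosphorylated S6 detected by cytoblot immunostaining with HRP secondary.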 To be noted: A549 phospho-S6 cytoblot, 5 h, higher = more signal.
The target in assay [8] is NADPH oxidase 2 (Homo sapiens) (UniProt P04839). Put plainly: NOX2-dependent H2O2 signal modulators, primary screen, NOX inhibitor project, cell-based, HEK293-NOX2, PMA-stimulated, Amplex Red fluorescence (AID 1159). Also: test concentration not given here. The following applies: 45 min, higher = more signal, called active from +8 up or from −8 down.
For assay [9], the target named is NADPH oxidase 4 (Homo sapiens) (UniProt Q9NPH5). Put plainly: NOX4-dependent H2O2 signal modulators, primary screen, NOX inhibitor project, cell-based, HEK293-NOX4, tetracycline-induced, Amplex Red fluorescence (AID 1160). To be noted: 45 min, higher = more signal, called active from +8 up or from −8 down.
In assay [10] the target is NADPH oxidase 5 (Homo sapiens) (UniProt Q96PH1). Kind of assay: NOX5-dependent H2O2 signal modulators, primary screen, NOX inhibitor project, cell-based, HEK293-NOX5, Amplex Red fluorescence (AID 1161). The following applies: HEK293-NOX5, ionomycin, 45 min, higher = more signal.
A short description of assay [11]: A549 cell viability effects, profiling panel, calcein-AM fluorescence, 48 h, basal (AID 1162). Also: test concentration not given here. To be noted: higher = more signal.
Assay [12] in a line: adipocyte viability effects, profiling panel, cell-based, 3T3-L1 adipocytes, calcein-AM fluorescence, 48 h, basal (AID 1163). Also: test concentration not given here. To be noted: 3T3-L1 adipocytes viability, higher = more signal.
Assay [13] in a line: HepG2 cell viability effects, profiling panel, calcein-AM fluorescence, 48 h, basal (AID 1164). Also: test concentration not given here. The following applies: higher = more signal.
Assay [14] can be described thus: MM1S cell viability effects, profiling panel, calcein-AM fluorescence, 48 h, basal (AID 1165).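 Also: viability of MM1S multiple myeloma cells under basal unstimulated conditions; test concentration not given here.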 To be noted: higher = more signal.
Assay [15] is described as follows: basal RPMI8226 viability, no added stimulus, profiling panel, cell-based, calcein-AM fluorescence, 48 h, PK04 Diversity Set (AID 1166).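 Also: cells grown under basal conditions without added stimulus; test concentration not given here.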 To be noted: RPMI8226 myeloma viability, higher = more signal.
Assay [16] is described as follows: basal HepG2 mitochondrial membrane potential changes, profiling panel, cell-based, JC-1 fluorescence, 24 h, 100 nL compound (AID 1167). Also: test concentration not given here. The following applies: higher = more signal.
The nature of assay [17]: basal 3T3-L1 adipocyte mitochondrial potential changes, profiling panel, cell-based, JC-1 fluorescence, 3T3-L1 adipocytes, 24 h, 100 nL compound (AID 1168). Also: test concentration not given here. The following applies: JC-1 mitochondrial fluorescence, higher = more signal, called active from +8 up or from −8 down.
The nature of assay [18]: basal RPMI8226 mitochondrial membrane potential changes, profiling panel, cell-based, JC-1 fluorescence, 24 h, 100 nL compound (AID 1169). Also: test concentration not given here. To be noted: RPMI8226 myeloma, JC-1 mitochondrial potential fluorescence, higher = more signal.
Assay [19] can be described thus: basal MM1S mitochondrial membrane potential changes, profiling panel, cell-based, JC-1 fluorescence, 24 h, 100 nL compound (AID 1170). Also: test concentration not given here. To be noted: higher = more signal.
Assay [20] is described as follows: A549 lung cancer cell viability effects, profiling panel, resazurin fluorescence, 24 h, PK04 Diversity Set (AID 1171). Also: test concentration not given here. To be noted: higher = more signal, called active from +8 up or from −8 down.

Active and inactive are the calls of the source.

Results on 4 molecules are retold here after PubChem BioAssay.

Sequence of NADPH oxidase 5 (Homo sapiens) (Q96PH1 whole entry, looked up): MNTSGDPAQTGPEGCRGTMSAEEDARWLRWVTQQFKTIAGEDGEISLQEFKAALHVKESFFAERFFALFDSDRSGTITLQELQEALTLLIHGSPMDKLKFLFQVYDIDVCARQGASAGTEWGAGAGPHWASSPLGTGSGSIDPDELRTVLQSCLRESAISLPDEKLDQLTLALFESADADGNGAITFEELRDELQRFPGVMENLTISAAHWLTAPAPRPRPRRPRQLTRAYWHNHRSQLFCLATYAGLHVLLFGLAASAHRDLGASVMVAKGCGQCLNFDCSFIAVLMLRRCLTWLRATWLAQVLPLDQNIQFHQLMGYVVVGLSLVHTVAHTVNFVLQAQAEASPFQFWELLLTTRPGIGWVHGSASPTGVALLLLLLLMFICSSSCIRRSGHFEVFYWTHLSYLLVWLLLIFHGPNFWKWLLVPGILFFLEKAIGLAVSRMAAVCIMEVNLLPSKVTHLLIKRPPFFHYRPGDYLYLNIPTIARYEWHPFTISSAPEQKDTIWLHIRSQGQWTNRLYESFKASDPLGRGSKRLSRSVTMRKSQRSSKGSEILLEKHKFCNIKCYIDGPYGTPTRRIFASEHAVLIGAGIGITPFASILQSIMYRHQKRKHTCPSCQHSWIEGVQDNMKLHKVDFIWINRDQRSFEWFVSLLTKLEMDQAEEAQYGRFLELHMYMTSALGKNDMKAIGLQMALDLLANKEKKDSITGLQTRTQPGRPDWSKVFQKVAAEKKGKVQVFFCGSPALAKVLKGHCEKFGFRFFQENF
Sequence of NADPH oxidase 4 (Homo sapiens) (Q9NPH5 whole entry, looked up): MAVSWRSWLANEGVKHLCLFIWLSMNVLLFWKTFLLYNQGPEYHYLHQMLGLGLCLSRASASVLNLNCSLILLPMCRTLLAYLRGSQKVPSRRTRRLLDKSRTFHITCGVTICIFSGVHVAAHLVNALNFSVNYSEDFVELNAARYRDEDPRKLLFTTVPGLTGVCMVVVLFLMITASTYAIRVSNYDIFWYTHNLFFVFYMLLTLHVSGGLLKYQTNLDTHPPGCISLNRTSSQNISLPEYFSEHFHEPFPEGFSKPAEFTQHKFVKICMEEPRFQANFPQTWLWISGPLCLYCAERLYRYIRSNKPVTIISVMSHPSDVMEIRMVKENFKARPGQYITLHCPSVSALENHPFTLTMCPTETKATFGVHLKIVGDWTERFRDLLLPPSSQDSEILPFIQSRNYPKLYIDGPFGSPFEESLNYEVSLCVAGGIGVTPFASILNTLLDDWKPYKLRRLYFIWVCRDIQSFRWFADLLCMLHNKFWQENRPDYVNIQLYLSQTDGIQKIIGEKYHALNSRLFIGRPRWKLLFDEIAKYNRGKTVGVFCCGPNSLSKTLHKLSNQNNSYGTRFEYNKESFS
Sequence of NADPH oxidase 2 (Homo sapiens) (P04839 whole entry, looked up): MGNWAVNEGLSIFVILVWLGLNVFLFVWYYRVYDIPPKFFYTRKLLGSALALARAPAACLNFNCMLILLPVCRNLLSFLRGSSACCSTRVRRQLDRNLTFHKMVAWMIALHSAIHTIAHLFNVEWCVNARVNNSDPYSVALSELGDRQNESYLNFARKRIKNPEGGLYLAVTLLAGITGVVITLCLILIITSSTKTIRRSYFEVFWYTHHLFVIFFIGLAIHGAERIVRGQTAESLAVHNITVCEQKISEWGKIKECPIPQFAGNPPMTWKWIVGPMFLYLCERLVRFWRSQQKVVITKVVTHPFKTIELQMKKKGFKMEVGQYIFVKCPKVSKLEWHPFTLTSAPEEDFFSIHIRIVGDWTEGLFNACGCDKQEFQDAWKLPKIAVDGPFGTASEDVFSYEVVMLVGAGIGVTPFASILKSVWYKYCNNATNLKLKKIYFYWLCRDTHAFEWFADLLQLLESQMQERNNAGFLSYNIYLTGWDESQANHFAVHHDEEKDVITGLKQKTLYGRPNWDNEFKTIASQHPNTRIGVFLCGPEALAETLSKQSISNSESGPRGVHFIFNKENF

Turning to `NC(=O)[C@@H]1[C@H]2C(=O)O[C@H](c3ccccc3)[C@H](c3ccccc3)N2[C@H](c2ccc(O)cc2)[C@@]12C(=O)Nc1ccc(C#CC3(O)CCCCCC3)cc12`, the z-score in assay [1] was -0.723 (inactive); in assay [3], 2.28 (inactive); in assay [4], 0.912 (inactive); in assay [5], 0.904 (inactive); in [6], 0.812 (inactive); in assay [7], -0.231. The z-score in [8] is 0.834 (inactive); in assay [9] it was -0.258 (inactive); in [10] it was -0.125; in assay [11], 0.735; in assay [12], -0.0487; in [13] it was 0.338. The z-score in assay [14] was -1.44; in [15], -0.482; in assay [16], -0.717; in [17], -0.928 (inactive); in assay [18], -0.566; in assay [19] it was -0.0259. Moreover, the z-score in [20] is 0.399 (inactive). Besides, the composite z-score in [2] is -0.0544.

For the molecule `O=C1OCCC/C=C\[C@H]2OC34C=CCN(c5ccc6ccccc6c5)C(=O)[C@H]3N(CCCCCCO)C(=O)[C@@H]4C12` (stereo not given in full), the z-score in assay [1] was 1.63 (inactive); in assay [3], 3.35 (inactive); in assay [4] it was -0.781 (inactive); in assay [5] it was 0.562 (inactive); in assay [6], -1.46 (inactive); in assay [7] it was 1.4. Also, the z-score in [8] was 1.52 (inactive); in assay [9], 0.341 (inactive); in [10] it was 2.26; in assay [11], 1.21; in assay [12], 0.817; in [13], 2. Also, the z-score in assay [14] was 1.92; in assay [15], 0.254; in [16] it was 1.02; in assay [17], 0.4 (inactive); in assay [18], -0.967; in [19], -0.257. Also, the z-score in assay [20] was -0.0595 (inactive). In assay [2], this molecule returned a composite z-score of 0.325.

On to `COc1ccc([Si](C)(C)[C@H]2[C@H](CC(=O)N3Cc4ccccc4C[C@H]3CO)O[C@@]3(C(=O)N(Cc4ccc(N5CCC5=O)cc4)c4ccccc43)[C@@H]2C)cc1`, for which the z-score in assay [1] is 0.97 (inactive); in assay [3], 6.86 (inactive); in [4], 1.45 (inactive); in assay [5], 1.46 (inactive); in assay [6] it was 1.11 (inactive); in assay [7], 0.414. The z-score in [8] is -0.241 (inactive); in [9], 0.465 (inactive); in [10], -1.64; in assay [11], -0.279; in assay [12], 0.656; in [13], -0.727. The z-score in [14] was -2.32; in assay [15] it was -3.26; in assay [16], 1.67; in assay [17], 0.657 (inactive); in assay [18] it was -1.04; in assay [19], -0.928. The z-score in assay [20] was -0.0964 (inactive). This molecule returned a composite z-score in [2] of 0.874.

In the case of `COc1ccc([C@H]2C[C@H]3C(Br)=C[C@@H]2C(=O)[C@]32CO2)cc1`, the z-score was 0.834 (inactive) in assay [1]; 1.27 (inactive) in assay [3]; 0.581 (inactive) in [4]; 1.23 (inactive) in assay [5]; 0.207 (inactive) in assay [6]; -0.288 in assay [7]. Moreover, the z-score is -0.0817 (inactive) in assay [8]; 0.106 (inactive) in assay [9]; -0.837 in assay [10]; 0.321 in assay [11]; 0.0531 in assay [12]; -0.193 in assay [13]. In addition, the z-score in assay [14] was -2.75; in [15] it was -1.55; in assay [16], -0.262; in [17], 0.558 (inactive); in [18] it was -0.556; in assay [19] it was -0.914. For the same molecule, the z-score in assay [20] was 0.217 (inactive). In assay [2], the composite z-score is -0.294.
